Common to all, as to experiment: NCI-60 one-dose screen, 48 h (100 = growth as untreated, 0 = no growth, -100 = all killed)
What all share (settings): 10 µM unless noted

For assay [1], the system named is RPMI-8226 leukemia.
Assay [2] relates to OVCAR-8 ovarian.
Assay [3] relates to OVCAR-5 ovarian.
The subject of assay [4] is OVCAR-4 ovarian.
Assay [5] has as its system SK-OV-3 ovarian.
The test system of assay [6] is IGROV1 ovarian.
Assay [7] relates to OVCAR-3 ovarian.
For assay [8], the system named is HS 578T breast.
In assay [9] the test system is NCI/ADR-RES ovarian.
Assay [10] deals with BT-549 breast.
Assay [11] concerns MDA-MB-435 melanoma.
The test system of assay [12] is SW-620 colon.
Assay [13] has as its system MCF7 breast.
Assay [14] relates to HCT-116 colon.
For assay [15], the system named is HCC-2998 colon.
For assay [16], the system named is KM12 colon.
Assay [17] has as its system T-47D breast.

Compounds without any hit were thinned out: in the full panel of roughly 83,000, 20% have a hit.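 Testing used 96-well plates and a 48-hour single-concentration exposure. Example: -40 means 40% of the starting cells died.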 A number with no mark means an inactive call. Active and inactive are the calls of the source. Rule for the calls: active = growth percent below 10; inactive = the rest.

For the molecule `COc1cccc(CNC(=O)c2cccc(C3CC(=O)c4c(cc(OC)c(OC)c4OC)O3)c2)c1` (configuration not stated), the growth in assay [1] is 32.9%; in assay [2], 67.1%; in assay [3], 89.1%; in [4] it was 78.3%; in assay [5] it was 81.7%; in assay [6] it was 46.5%. Besides, the growth in [7] was 12.6%; in assay [8], 102%; in assay [9], 41.7%; in assay [10], 32.8%; in [11], -42.4% (active); in assay [12] it was 34.9%. Moreover, the growth in assay [13] is 25.3%; in assay [14], 18.5%; in assay [15] it was 95.2%; in [16], 41.8%.
In the case of `CC1(c2ccc(Br)cc2)NC(=O)NC1=O` (configuration not stated), the growth in assay [1] is 113%; in assay [2], 97.9%; in [3], 104%; in assay [4] it was 104%; in assay [5] it was 103%; in assay [6], 102%. The growth in assay [7] was 104%; in [8], 101%; in assay [9], 103%; in [10], 90.4%; in assay [11], 113%; in [12], 106%. In addition, the growth in assay [13] was 101%; in [14], 99.5%; in assay [15], 106%; in [16], 101%.
In the case of `COc1ccc2c(N)ncc(C#Cc3cc(C(=O)Nc4ccc(CN5CCN(C)CC5)c(C(F)(F)F)c4)cnc3C)c2c1`, the growth is -45.1% (active) in assay [1]; -34.7% (active) in [2]; -21.6% (active) in [3]; 0.668% (active) in assay [4]; 24.5% in assay [5]; -71.6% (active) in [6]. In addition, the growth is 11.7% in [7]; 30% in [8]; 16% in assay [9]; 46% in assay [10]; -56.7% (active) in [11]; -57.7% (active) in assay [12]. For the same molecule, the growth in assay [13] is -49.2% (active); in assay [14] it was -75.8% (active); in [15] it was 19.3%; in assay [16], -49.1% (active).
Turning to `COC(=O)c1c[n+]([O-])ccc1OC`, the growth is 111% in assay [1]; 110% in assay [2]; 117% in assay [3]; 123% in [4]; 106% in assay [5]; 113% in assay [7]. Besides, the growth in assay [8] is 109%; in assay [9] it was 105%; in assay [17], 114%; in assay [10] it was 111%; in assay [11], 102%; in [12], 109%. Further, the growth in assay [13] was 101%; in [14], 113%; in assay [15] it was 104%; in assay [16], 111%.
In the case of `CCOC(=O)c1csc(-c2ccc(COC(=O)c3ccccc3)o2)n1`, the growth was 111% in assay [1]; 111% in [2]; 102% in [3]; 116% in [4]; 107% in assay [5]; 103% in [6]. In addition, the growth in assay [7] is 116%; in assay [8], 111%; in [9], 109%; in assay [10] it was 116%; in [11], 101%; in assay [12], 112%. For the same molecule, the growth was 92.9% in assay [13], 99.8% in assay [14], 105% in assay [15] and 112% in assay [16].
As for `Cc1ncc(C(=O)Nc2ccc(CN3CCN(C)CC3)c(C(F)(F)F)c2)cc1C#Cc1c(N)ncc2ccccc12`, the growth is -47.5% (active) in assay [1]; -85.7% (active) in assay [2]; -92.6% (active) in assay [3]; -58.8% (active) in [4]; -2.88% (active) in [5]; -77.1% (active) in assay [6]. Also, the growth in assay [8] is -25.5% (active); in assay [9], -70% (active); in [10], -96.4% (active); in assay [11] it was -92.3% (active); in [12], -60.6% (active); in [13], -71.7% (active). Further, the growth in assay [14] is -88.2% (active); in [15], -89.6% (active); in assay [16], -68.1% (active).
As to `COc1ccccc1C(=O)Nc1cccc(-c2cc(=O)c3c(OC)c(OC)c(OC)cc3o2)c1`, the growth in assay [1] is 6.75% (active); in assay [2] it was 38.7%; in assay [3] it was 81.2%; in [4] it was 59.1%; in [5], 100%; in assay [6], 42.9%. Besides, the growth in [7] was 51.3%; in assay [8], 23.6%; in assay [9], 58.3%; in assay [11], 43.5%; in assay [12] it was 63.4%; in assay [13], 53.4%. Also, the figures for the growth in assay [14], in assay [15] and in assay [16] were 36.7%, 67.8% and 38.4%, respectively.
For the molecule `COc1ccc2cn3c4ccc(O)cc4[nH]c(=O)c3c2c1`, the growth in [1] was 13.2%; in assay [2], 12.7%; in assay [3], 21%; in [4], -2.67% (active); in [5] it was -1.15% (active); in assay [6] it was 17.6%. Also, the growth was -22.4% (active) in assay [8]; -39% (active) in assay [9]; 33.9% in [17]; -37.7% (active) in [11]; 11.3% in [12]; 10.6% in assay [14]. The figures for the growth in assay [15] and in [16] were 19.3% and 11.9%, respectively.
In the case of `COc1cc(C(=O)Nc2ccc(N(C)C)cc2)cc(OC)c1OC`, the growth is 97.7% in assay [1]; 92.2% in [2]; 94.7% in assay [3]; 93.1% in assay [4]; 85.7% in assay [5]; 93.7% in assay [6]. Moreover, the growth is 101% in [7]; 87.3% in [9]; 91.1% in [17]; 96.7% in assay [10]; 1.26% (active) in assay [11]; 85.9% in assay [12]. Further, the growth in [13] is 77.8%; in assay [14] it was 89%; in assay [15] it was 92.1%; in assay [16], 81%.
`COc1cc2oc(-c3ccc(NC(=O)c4ccccc4)cc3)cc(=O)c2c(OC)c1OC`: the growth in assay [1] was 73.7%; in assay [2], 77.9%; in assay [3], 86.6%; in assay [4] it was 64.6%; in assay [5] it was 101%; in assay [6] it was 84.2%. The growth in assay [7] was 92.9%; in [8], 80.7%; in [9], 89.4%; in assay [11], 95%; in assay [12], 93.2%; in assay [13], 75%. Further, the growth in [14] was 91.3%; in assay [16] it was 90.6%.
As for `O=C(c1ccccc1)c1ccccc1-c1ccccc1`, the growth in [1] was 13.6%; in [2], 36.7%; in [3] it was 52.6%; in assay [4], 83.3%; in assay [5], 23.5%; in assay [6], 41.7%. In addition, the growth in assay [8] is -6.36% (active); in assay [9], -23.7% (active); in [17], 27%; in [11], -22.2% (active); in [12], 15.8%; in [13], 18.1%. Moreover, the growth is 14% in assay [14], 47.1% in assay [15] and 29.5% in assay [16].
`CCOC(=O)CNS(=O)(=O)CC(=O)c1ccccc1`: the growth in assay [1] is 96.1%; in assay [2], 108%; in assay [3] it was 101%; in [4], 85.4%; in assay [5] it was 105%; in [6], 94.6%. In addition, the growth in [7] was 126%; in [8], 124%; in [9], 102%; in assay [10], 86.4%; in [11], 99.7%; in assay [12], 110%. In addition, the growth in [14] was 103%; in assay [15], 92.2%; in [16], 108%.
On to `O=C(NCCCl)Nc1nccnc1OCc1ccc(F)cc1`, for which the growth in [1] was 96.4%; in assay [2], 101%; in [3], 96.6%; in assay [4], 104%; in assay [5], 93.1%; in assay [6] it was 107%. Further, the growth in [8] is 115%; in [9], 104%; in assay [10] it was 88.8%; in assay [11], 107%; in [12], 103%; in [13], 85.1%. For the same molecule, the growth in assay [14] was 104%; in assay [15], 113%; in assay [16], 107%.
Consider `Cn1c2ccccc2c2ccccc21`, for which the growth in assay [1] was 94.3%; in [2], 98.3%; in assay [3], 107%; in assay [4], 105%; in assay [5] it was 102%; in assay [6] it was 102%. Moreover, the growth in [7] was 107%; in assay [9], 101%; in assay [17], 90%; in assay [10], 106%; in assay [11], 103%; in [12] it was 106%. Besides, the growth in assay [13] is 106%; in assay [14] it was 107%; in assay [15] it was 110%; in [16], 101%.
As to `COc1ccc2cnc(N)c(C#Cc3cc(C(=O)Nc4ccc(CN5CCN(C)CC5)c(C(F)(F)F)c4)cnc3C)c2c1`, the growth in assay [1] was 48.1%; in [2], 75.4%; in assay [3], -39.3% (active); in assay [4], 58.2%; in assay [5] it was 69.4%; in [6] it was 28.8%. The growth in assay [7] was 93%; in assay [8], -16.3% (active); in assay [9] it was 78.1%; in [10], 54.7%; in assay [11], 26.2%; in assay [12], 13.8%. The growth in assay [13] is 39%; in assay [14], 20.5%; in assay [15], 86.1%; in assay [16], 11%.
Consider `COc1cc(NC(=O)CSc2nc3ccc(Cl)cc3c(=O)n2-c2ccc(F)cc2)cc(OC)c1OC`, for which the growth in assay [1] is 39.2%; in [2], 88.8%; in assay [3] it was 88.7%; in assay [4] it was 77.2%; in assay [5], 87.6%; in assay [6] it was 86.6%. The growth was 75% in assay [8]; 81% in assay [9]; 72.6% in assay [17]; 95.9% in [10]; 90.8% in assay [11]; 95.4% in assay [12]. Also, the growth in [13] was 87.5%; in assay [14] it was 79.4%; in assay [16] it was 85.2%.
In the case of `OCCN1CCCN(CCCN2c3ccccc3Sc3ccc(C(F)(F)F)cc32)CC1`, the growth in assay [1] was 42.2%; in [2], 91%; in [3], 83.9%; in [4], 54.4%; in assay [5], 77.3%; in [7], 78.7%. Further, the growth in assay [8] was 29.1%; in assay [9], 73.5%; in [17], 60.7%; in [10], 72.3%; in assay [11], -29.2% (active); in assay [12], 67.7%. The growth was 39.2% in assay [13], 29.2% in assay [14], -42.4% (active) in assay [15] and 54.7% in assay [16].
Consider `CCCCCCCCCCCCc1ccc([N+](CC)(CC)CC)cc1`, for which the growth was 6.37% (active) in assay [1]; 31.7% in assay [2]; 92.3% in assay [3]; 21.6% in [4]; 73.2% in assay [5]; 48.1% in [6]. Besides, the growth in assay [7] is 23.2%; in [8] it was 65.4%; in assay [9], 103%; in assay [10] it was 30.2%; in assay [11], 13.9%; in assay [13] it was 27.9%. Also, the growth is 41.8% in [14] and 25.6% in assay [16].
Turning to `COc1cc2c(c(OC)c1OC)C(=O)CC(c1cccc(C(=O)Nc3cccc(Br)c3)c1)O2` (configuration not stated), the growth was 46.8% in assay [1]; 55% in assay [2]; 95.7% in assay [3]; 82.7% in assay [4]; 82% in assay [5]; 83% in assay [6]. For the same molecule, the growth in [7] is 87.7%; in assay [8], 91.5%; in assay [9], 84.7%; in assay [10], 63%; in assay [11], 69.3%; in [12], 95.4%. Further, the growth in assay [13] is 68.3%; in [14], 58.1%; in assay [15] it was 112%; in assay [16] it was 71.2%.

Values taken from PubChem BioAssay (NCI).
